# From the supplement of paper PMC13094657
# ± gives the standard deviation of the averaged measurements.
# System: MDA-MB-231
# Test: cell viability relative to vehicle unstimulated control (fraction); higher = more viable cells
# Details: pre-treatment time: 18 h then 24 h IFNg/TNF
# 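Further: viability of the cells left after supernatant collection, read with Deep Blue dye added for 4 h, as absorbance at 570 nm minus 600 nm.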
row,Structure (SMILES),cell viability
1,OCC1=C[C@@H](O)[C@]2(O[C@@H]3O[C@H](CO)[C@@H](O)[C@H](O)[C@H]3O[C@@H]3O[C@H](CO)[C@@H](O)[C@H](O)[C@H]3O)C=CO[C@@H](O[C@@H]3O[C@H](CO)[C@@H](O)[C@H](O)[C@H]3O)[C@H]12 [Rehmannioside D] (compound dose: 10 uM),1.05 ± 0.29
2,CC(CCC(OC1OC(CO)C(O)C(O)C1OC1OC(CO)C(O)C(O)C1O)C(C)(C)O)C1CCC2(C)C3CC=C4C(CCC(O)C4(C)C)C3(C)C(O)CC12C (stereo not drawn) [Mogroside II-A] (compound dose: 10 uM),1.05 ± 0.069
3,CSC(=O)OCC1=C[C@H](O)[C@H]2C(C(=O)O)=CO[C@@H](O[C@@H]3O[C@@H](CO)[C@@H](O)[C@@H](O)[C@H]3O)[C@H]12 [Paederosidic acid] (compound dose: 10 uM),1.14 ± 0.012
